The text below walks through data of PubChem BioAssay AID449762 (Southern Research Specialized Biocontainment Screening …, 2010).

Among all 330,000 compounds or so, about 1,900 (0.58%) were called active. About 4% were inconclusive and are not listed. These entries were drawn from the full list. Results with a measured potency or affinity are listed apart. A number with no mark means an inactive call. No stated cut-off is given here; in the data, inconclusive means inhibition above about 70% without an active follow-up result; inactive means below that.

A short description of this assay: M. tuberculosis growth inhibition, HTS (AID 449762).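 Further: bacterial growth assessed after seven days of incubation.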 Particulars: M. tuberculosis H37Rv growth inhibition, 7H9 media; at 25 µM; active compounds read high.
In the case of `COCC1CCN(C(=O)c2cc(COc3ccc(F)cc3F)on2)C1` (stereo unspecified), the inhibition (as a rule, the drop in the measured response relative to a control, in per cent) was -0.65%.
Then `O=C(c1cc(COc2ccc(F)cc2F)on1)N1CC[C@@H]2CCCC[C@H]2C1`, with 8.08%; and `CC(NC(=O)c1cc(F)c(F)cc1Cl)C1CC2CCC1C2` (stereo unspecified), with 9.14%.
On to `Cc1cc(C)cc(NC(=O)N2CCN(C/C=C/c3ccccc3)CC2)c1`, for which the inhibition is 6.44%.
Then `O=C(Nc1cccc(F)c1)N1CCN(C/C=C/c2ccccc2)CC1`, with -4.24%.
Under `O=C1NC(=O)C2(Cc3ccccc3N3CCCC32)C(=O)N1Cc1ccccc1` (stereo unspecified) stands -3.61%; under `C=CCNC(=O)/C(=C/c1cn(-c2ccccc2)nc1-c1cccc([N+](=O)[O-])c1)NC(=O)c1ccccc1`, 9.03%.
Then `NC(=O)/C(N=Nc1ccccc1)=N/Nc1ccccc1`, with 63.8%; and `O=[N+]([O-])/C(N=Nc1ccccc1)=N\Nc1ccccc1`, with -2.92%; and `O=C(Cn1nnc(-c2ccc(S(=O)(=O)N3CCCC3)cc2)n1)Nc1ccccc1-n1cccc1`, with -4.45%.
With `CN(CC(=O)Nc1ccc(F)cc1[N+](=O)[O-])Cc1ccccc1`, the inhibition is 6.03%.
Take `Cc1cc(C(=O)O/N=C(\N)c2ccc(C(C)(C)C)cc2)no1`: the inhibition was 0.64%.
For `CCOC(=O)c1cc(/C(C)=N/OC(=O)c2ccc(Cl)cc2)on1`, the inhibition is 47.9%.
Then `COc1cccc2c(=O)c3c([nH]c12)OC(C)(C)C3`, with 1.96%; and `NC(=O)c1ccsc1NC(=O)c1cc(=O)c2ccccc2o1`, with 1.83%; and `CC1=C(C(N)=O)C(c2ccccc2F)NC(=O)N1` (stereo unspecified), with -4.59%.
Under `O=C(N/N=C/c1ccc(F)cc1)c1cccc(NC(=O)c2ccc(F)cc2)c1` stands 9.14%.
Then `CC(C)(C)NC(=O)COC(=O)c1cc(Cl)ccc1[N+](=O)[O-]`, with -0.3%; and `CC(NC(=O)COC(=O)c1ccc(Cl)cc1O)c1ccc(F)cc1` (stereo unspecified), with 2.35%; and `CCOC(=O)c1ccc[n+](CC(=O)c2ccc(OC)cc2)c1`, with -6.92%.
Regarding `CN(C)/C=C/C(=O)c1ccc([N+](=O)[O-])c(CS(=O)(=O)c2ccccc2)c1`, the inhibition was 4.59%.
Then `OC1CCN(c2cc(-c3ccccc3)nc3cc(-c4ccc(F)cc4)nn23)CC1`, with 14.2%; and `Fc1ccc(-c2cc3nc(-c4ccccc4)cc(N4CCOCC4)n3n2)cc1`, with -0.86%; and `O=C(CN1C(=O)S/C(=C\c2ccc(F)cc2)C1=O)Nc1cccc(S(=O)(=O)NCc2ccco2)c1`, with -0.96%.
Turning to `C=CCNC(=O)C1CCN(c2cnccn2)CC1`, the inhibition is 1%.
Under `Cc1ccnc(NC(=O)C2CCN(S(=O)(=O)c3cccc(C(F)(F)F)c3)CC2)c1` stands -6.67%; under `Cn1c(O)c(C=Nc2ccc(Br)cc2)sc1=O`, 2%.
Consider `N=c1oc2ccccc2cc1C(=O)Nc1ccccc1`, for which the inhibition is -6.06%.
As for `N=c1oc2cc(O)ccc2cc1C(=O)Nc1ccccn1`, the inhibition is 9.75%.
Turning to `O=C(NCc1nnc(SCC(=O)N2CCCC2)o1)c1ccc(F)cc1`, the inhibition is -1.8%.
Then `Cc1cc(C)c(C(=O)N(C)CC2CCCN(CCc3ccccc3F)C2)o1` (stereo unspecified), with 7.36%; and `CCOC(=O)C1(CCCc2ccccc2)CCN(C(=O)c2ccoc2)CC1`, with 3.78%.
With `CC(=O)Nc1cn(-c2ccccc2)nc1-c1ccccc1`, the inhibition was 8.61%.
Then `O=C(Nc1cn(-c2ccccc2)nc1-c1ccc(Cl)cc1)c1ccccc1`, with 12.2%; and `Oc1cc(NCCc2cccnc2)cc2cccnc12`, with 11.9%.
Then `NS(=O)(=O)c1cccc(NC(=O)c2ccc3nc[nH]c3c2)c1`, with 1.29%.
Under `CC(C)c1ccc(NC(=O)C2CSC3(C)CCC(=O)N23)cc1` (stereo unspecified) stands 5.83%; under `CC12CCC(=O)N1C(C(=O)Nc1ccc(F)cc1)CS2` (stereo unspecified), -9.52%.
For the compound `Cc1ccc(CNC(=O)c2ccc(N3CCC4(CC3)CC(c3ccccc3)=NO4)c(NC(=O)c3ccc(Br)cc3)c2)cc1`, the inhibition is -2.65%.
Under `Cc1[nH]c(=O)[nH]c(=O)c1/C=C/C(=O)O` stands -3.99%.
Under `Nc1c(C(=O)OCC(=O)NCc2ccccc2)[nH]c(=O)[nH]c1=O` stands 1.89%; under `COc1ccc(-c2cc(C(F)F)n3ncc(C(=O)N4CCc5ccccc5C4)c3n2)cc1`, 15.6%; under `Cc1cc(C(F)F)n2ncc(C(=O)N3CCc4ccccc4C3)c2n1`, -2.51%.
Then `CCN(CC(=O)Nc1c(F)cccc1F)C(=O)c1ccc2c(c1)OCO2`, with -12.6%.
Turning to `COc1ccc(S(=O)(=O)CC(O)CN2CCCC2=O)cc1` (stereo unspecified), the inhibition is -0.37%.
Then `COc1cccc(N2C(=O)CN(Cc3ccc(OC)c(OC)c3)C2=S)c1`, with 2.7%; and `CC1=C(CC/C(C)=N/NC(N)=S)C(C)(C)CCC1`, with 12%; and `C/C(CC1CC2=C(CC1(C)C)C(C)(C)CCC2)=N\NC(N)=S` (stereo unspecified), with -0.2%.
As for `CC(C)n1ncc2c(C(=O)Nc3ccc(S(C)(=O)=O)cc3)cc(C3CC3)nc21`, the inhibition is 2.05%.
Under `CCn1c(=O)cc(SCC(=O)Nc2ccc(OC)c(OC)c2)c2ccccc21` stands -7.13%; under `Cc1cc(C)cc(NC(=S)N2CCC(NC(=O)C3CCCCC3)CC2)c1`, -1.01%; under `CCOP(=O)(OCC)C(O)c1cc(OC)c(OC)c(OC)c1` (stereo unspecified), 0.28%.
Under `Cc1csc(CNc2ncnc3ccc(-c4cccnc4)cc23)c1` stands 2.87%; under `Fc1ccc(/C=N/NC2=Nc3cccc4cccc2c34)cc1`, -8.86%; under `C(=N\NC1=Nc2cccc3cccc1c23)/c1ccccc1`, 9.94%.
Then `CC(=O)c1c(C)[nH]c(C(=O)Nc2cccc(S(=O)(=O)N3CCOCC3)c2)c1C`, with -28%; and `O=C(O)CNC(=S)NCc1ccccc1`, with -1.14%.
As for `CCOC(=O)c1[nH]c2cc(OC)c(OC)cc2c1NC(=O)CN1CCN(c2ccc(OC)cc2)C(C)C1` (stereo unspecified), the inhibition was -2.17%.
Then `COC(=O)c1[nH]c2cccc(OC)c2c1NC(=O)CN1CCN(c2cccc(OC)c2)C(C)C1` (stereo unspecified), with 52.6%; and `O=C(c1cc2ccccc2oc1=O)N1CCN(Cc2ccc3c(c2)OCO3)CC1`, with -3.79%.
Take `C=C(c1ccccc1O)n1ccnc1`: the inhibition was 0.25%.
Under `Cc1cccc(C(=O)NNC(=O)c2cccc(C)c2)c1` stands -16.6%.
Under `Cc1cccc(C(=O)NNC(=O)c2ccccc2)c1` stands -6.62%.
With `O=C(COc1ccccc1)NNC(=S)NC(=O)c1ccc(Cl)cc1Cl`, the inhibition was 55.5%.
With `O=C(COc1ccccc1)NNC(=S)NC(=O)c1ccccc1`, the inhibition is 56.3%.
Then `O=C(c1cc(Br)c(Br)s1)N1CCN(C/C=C/c2ccccc2)CC1`, with -4.13%; and `OCCOCCn1c(C2CCCN2c2nc(-c3ccc(F)cc3)cs2)nc2cc(C(F)(F)F)ccc21` (stereo unspecified), with 2.16%; and `CCOc1ccc(-n2nnc3c(=O)n(C/C=C/c4ccccc4)cnc32)cc1`, with -10.8%.
Then `CC(=O)Nc1ccc(C(=O)CN2C(=O)NC3(CCCCCC3)C2=O)c(F)c1`, with -9.64%; and `CC(C)c1ccc(OC(=O)c2cccc(S(=O)(=O)N3CCN(C)CC3)c2)cc1`, with 10.8%.
Under `CC1(C)N=C(N)N=C(N)N1c1cccc(CN)c1` stands -3.4%.
For `Brc1ccc2ncc(Br)cc2c1`, the inhibition was 2.82%.
With `Nc1ccc(Br)cc1Br`, the inhibition was -6.59%.
Then `COC(=O)C1CCN(C(=O)/C=C/c2ccccc2)CC1`, with -5.05%; and `Cc1nn(Cc2ccccc2)c(C)c1CNC(=O)[C@H](C)N=C1NS(=O)(=O)c2ccccc21`, with 6.6%; and `Cc1cccc(-n2cc(CNCCN3CCOC3=O)c(-c3cccc(F)c3)n2)c1`, with 1.99%.
Then `O=C1CC2(CCCCC2)Oc2ccc(F)cc21`, with -0.1%.
`NC(N)=N/N=C/c1ccc(Br)cc1`: the inhibition is 10.5%.
Then `NC(N)=N/N=C/c1ccccc1`, with -2.68%.
Consider `CCN(Cc1ccccc1)c1ccc(/C=N/N2CCOCC2)cc1`, for which the inhibition was 11.3%.
Under `CCN(Cc1ccccc1)c1ccc(/C=N/NC(=S)NC(C)C)cc1` stands 10.7%.
Then `COc1ccc(-c2oc3cccnc3c2C#CCO)cc1`, with 5.48%; and `CC(=O)N/C(=C\c1ccccc1)C(=O)N1CCOCC1`, with -6.38%.
Under `CN(C)CCCN1c2ccc([N+](=O)[O-])cc2CCc2cc([N+](=O)[O-])ccc21` stands -1.94%.
As to `COc1cc(/C=C/c2cccc[n+]2C)ccc1OCC(=O)Nc1ccccc1C`, the inhibition is -9.56%.
With `CCOc1cc(/C=C\[N+](=O)[O-])ccc1OCC(=O)N1CCOCC1`, the inhibition is 3.95%.
Then `COc1cccc(C(=O)c2c[nH]c(C(=O)NCCCN(C)C)c2)c1`, with -4.05%.
On to `COCCn1c(CN2CCN(C(=O)c3ccco3)CC2)nc2c1c(=O)n(C)c(=O)n2C`, for which the inhibition is 13%.
Under `CC(=O)c1ccc(OC(=O)COc2ccccc2)cc1` stands -5.04%.
Then `NS(=O)(=O)c1ccc(NC(=O)CSc2ncnc3ccccc23)cc1`, with 0.11%; and `CC(Sc1nnc(NC2CC2)s1)C(=O)Nc1ccc(S(N)(=O)=O)cc1` (stereo unspecified), with 8.95%; and `O=C(CSc1nnc(NC2CCCCC2)s1)Nc1ccc2c(c1)C(=O)c1ccccc1C2=O`, with 4.12%.
Under `CCN1CCN(c2nc3c(c(=O)[nH]c(=O)n3C)n2CCCc2ccccc2)CC1` stands -0.19%.
As for `COc1cc(C(C)=O)ccc1OCC(O)CN1CCN(S(=O)(=O)c2ccccc2)CC1` (stereo unspecified), the inhibition is -10.5%.
Under `CCOC(=O)c1cc(C)nc(SC)c1C#N` stands 6.64%; under `C#CCSc1nc(C)cc(C(=O)OCC)c1C#N`, 1.67%.
